Assay outcomes (PubChem)
Sampled rows, rich in hits. Any-hit rate of the full collection: about 8%.
HCMV antiviral: inhibitors of human cytomegalovirus; HFF cells, HCMV-luciferase reporter, 72 h; stronger effect = lower value; activity change, negative = inhibition, % at 57.5 µM; hit rate 4.5% among 410,000; AID 1259415; in the data active = activity change below about -60%; inconclusive = no clear call, values can overlap the other calls; inactive = above about -39%; also: % is scaled to controls: 0 for no effect and ±100 for the full control effect
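Compounds were evaluated in HFFs infected with an HCMV luciferase reporter virus (MOI 1 PFU/cell). Luciferase in lysates collected 72 h post infection served as the replication measure.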
FMDV inh: antivirals against foot and mouth disease virus | hit rate 1.2% among 410,000 | Potency, µM (highest dose often 57.9 µM), for the others: at the top dose activity change, negative = inhibition, usual class: inhibitors | AID 1159524 | FMDV antiviral cell-based qHTS; calls by dose curve; tested in HEK293T cells; also: read-out not given here; potency is read from the fitted curve at half-maximal effect; % is scaled to controls: 0 for no effect and ±100 for the full control effect; nearly all actives have a fitted effect of over 45% in size
SARS PLpro yeast: inhibitors of SARS-CoV papain-like protease in yeast. AID 485353. hit rate 0.19% among 330,000. S. cerevisiae expressing SARS-CoV PLpro, growth rescue. Potency, µM (highest dose often 32.9 µM), without a hit: at the highest dose activity, positive = growth rescue, hits mostly activators; calls by dose curve; also: potency is read from the fitted curve at half-maximal effect; 0% is about no effect; nearly all actives have a fitted effect of over 55% in size
Lassa entry inh: blocks Lassa virus binding to or entry into cells; Lassa virus pseudotype entry inhibition, cell reporter; hit rate 1.2% among 300,000; Potency, µM (series often up to 37.9 µM), without a hit: top-dose activity change, negative = inhibition, most hits filed as inhibitors; calls by dose curve; tested in HEK293 cells; also: potency is read from the fitted curve at half-maximal effect; % is scaled to controls: 0 for no effect and ±100 for the full control effect; nearly all actives have a fitted effect of over 50% in size
MARV entry inh: inhibitors of Marburg virus binding or cell entry | Marburg virus pseudotyped entry inhibition, cell reporter | Potency, µM (top dose mostly 37.8 µM), without a hit: at the top dose activity change, negative = inhibition, hits mostly inhibitors | hit rate 1.8% among 300,000; calls by dose curve; tested in HEK293 cells; also: potency is read from the fitted curve at half-maximal effect; % is scaled to controls: 0 for no effect and ±100 for the full control effect
HCV inh: blocks hepatitis C virus. AID 651820. hit rate 3.4% among 340,000. Huh7.5.1 HCVcc-Cre infection, luciferase reporter, 44 h. Potency, µM (doses to about 41.8 µM), for the others: at the top dose activity change, negative = inhibition, most hits filed as inhibitors; active = well fitted inhibition curve with a large enough effect; inconclusive = small, poorly fitted or top-dose-only effect, or another doubt; inactive = no such curve, though single readings can be large or run the other way; also: potency is read from the fitted curve at half-maximal effect; % is scaled to controls: 0 for no effect and ±100 for the full control effect
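Seed cells (1,000/well) for 4 h; treat with compound and infect with HCVcc-Cre, moi about 0.5. Incubate 44 h, then detect luciferase activity.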
An asterisk follows results filed as active; ? = inconclusive; . = no result given; + = active, no number; ! = repeats disagree; [ ] = remark or other dose.

SMILES | HCMV antiviral | FMDV inh | SARS PLpro yeast | Lassa entry inh | MARV entry inh | HCV inh
Cc1ccn2c(-c3csc(NCc4ccco4)n3)c(C)nc2c1 | -68.2* | ? | 18.7% | 0.1% | 0.2% | ?
COc1cccc(NC(=O)Nc2cc(-c3cn4cccnc4n3)ccc2C)c1 | 6.5 | 14.5% | . | ? | 10.9%[46.1 µM] | .
O=C(NC1CCCCC1)Sc1ccc(Cl)cc1 | 14.2 | 31.6µM* | 4.1% | 0.5% | 18.7%[46.1 µM] | -24.8%
COCCN(C(=O)Cc1cccs1)C(C(=O)NCc1ccc(OC)cc1)c1ccc(OC)cc1 (stereo not drawn) | 25.2 | . | -0.4% | ? | 0.1% | 7.4%
CCOc1cc(C(=S)N2CCOCC2)ccc1OC(=O)c1cccc(C)c1 | 57.8 | ? | -4.9% | . | . | 11.2µM*
COc1cccc(/C=C2\SC(=S)N(CCCC(=O)N(CCO)c3ccccc3)C2=O)c1 | -96.7* | 0.0% | 8.5% | . | . | ?
CNS(=O)(=O)c1cccc(C(=O)OCCCOC(=O)c2cccc(S(=O)(=O)NC)c2)c1 | -16.9 | 0.0% | -2.6% | ? | -15.0% | 11.2µM*
COc1cc(Cc2nc3ccccc3n2C(C)c2nc3ccccc3[nH]2)cc(OC)c1 (stereo not drawn) | -8.3 | -14.1% | . | . | . | .
COc1ccc(OC)c2sc(N(CCCN(C)C)C(=O)c3ccc(S(=O)(=O)N4CCc5ccccc5C4)cc3)nc12 | . | . | 2.3% | . | . | 3.98µM*
COc1ccc(Cc2nnc(NC(=O)c3ccc(Cl)c([N+](=O)[O-])c3)s2)cc1 | 29.9 | -14.7% | 2.6% | 15.2% | 0.5% | -1.9%
CCCCCCN1C[C@H](n2cc(C3CC3)nn2)[C@@H](O)C[C@H]1c1ccc(Cl)cc1 | . | . | . | 15.8µM* | . | .
FC(F)(F)c1ccc2c(c1)n(Cc1ccccc1)c1[n+]2CCCCC1 | -65.8* | -20.5% | -0.3% | -13.0% | -3.4% | 9.4%
CCC(=O)Nc1nc(CC(=O)Nc2ccccc2OC)cs1 | 15.3 | -20.4% | -2.5% | -1.1% | 3.1% | 2.2%
CCOC(=O)c1c(C)nc2sc(C(=O)Nc3ccccc3)c(N)c2c1-c1ccc(OC)cc1 | . | 0.0% | 4.2% | 8.91µM* | ? | 6.31µM*
COc1cccc([C@H]2/C(=C(\O)c3cnn(-c4ccccc4)c3C)C(=O)C(=O)N2CCN(C)C)c1 | . | . | . | . | 0.0% | .
O=C1C=C(N2CCN(C(=O)c3ccccc3)CC2)C2(CCCCC2)O1 | -77.4* | -17.0% | -0.8% | 2.3% | 7.3% | -0.2%
CC(/C=N/N1CCN(Cc2ccccc2)CC1)=C\c1ccccc1 | -103.8* | -4.9% | 2.1% | -2.4% | 10.2%[46.1 µM] | -11.5%
Nc1nc2nn(-c3ccccc3)nc2c(=O)[nH]1 | 1.1 | 32.0% | 0.4% | . | . | 15.4%
CCOC(=O)C1CCN(C(=O)c2cccc(N3C(=O)NC4CC3(C)Oc3ccc(C)cc34)c2)CC1 (stereo not drawn) | -24.3 | 7.8% | -0.3% | -16.6%[46.1 µM] | 0.8%[46.1 µM] | -11.2%
C=CCn1c(SCC(C)=O)nc2scc(-c3ccco3)c2c1=O | 21.5 | -5.4% | 1.6% | -1.4%[46.1 µM] | -25.5%[46.1 µM] | -23.3%
COc1cccc(Cn2c(CNC(=O)c3cc([N+](=O)[O-])ccc3Cl)nc3cccnc32)c1 | ? | -25.0% | . | -18.3%[46.1 µM] | . | .
CCc1nnc(SCC(=O)N(C)c2ccccc2)c2cc3sccc3n12 | -66.7* | ? | . | -5.7%[46.1 µM] | . | .
COc1cc(NC(=O)c2c(F)c(F)c(F)c(F)c2F)c(OC)cc1Cl | 2.0 | ? | 4.0% | -28.0% | ? | 11.2µM*
C#CCCOC(=O)N1C2=NC3=C(C(=O)N(Cc4ccc5c(c4)OCO5)C3=O)C3N(C)c4ccccc4[C@]23C[C@H]1CO (stereo partly drawn) | . | . | . | ? | -22.9%[14.2 µM] | .
CCOP(=O)(CCP(=O)(OCC)OCC)OCC.C[CH2][Sn]([Cl])([Cl])[CH2]C | -101.0* | 2.82µM* | . | 12.6µM* | ? | 1.58µM*
SMILES | HCMV antiviral | FMDV inh | SARS PLpro yeast | Lassa entry inh | MARV entry inh | HCV inh
CNC(=O)c1cc(Nc2nnc(-c3ccc(O)cc3)c3ccccc23)ccc1OC | -31.0 | -5.4% | -1.4% | ? | ? | ?
COc1ccc(-n2c(-c3ccco3)nc3c(cnn3-c3ccccc3C)c2=O)cc1 | ? | ? | -0.4% | ? | ? | -6.2%
Cc1[nH]nc2c1/C(=N\O)CCC2 | -9.4 | -10.9% | -8.4% | 15.6% | 10.8%[46.1 µM] | 11.9%
CC1CCN(c2nc3c(c(=O)n(C)c(=O)n3C)n2CCSc2nc3ccccc3s2)CC1 | -34.2 | 0.3% | -2.0% | ? | ? | 11.2µM*
Cc1ccccc1C(=O)N1CCCCC1CCN1CCCCC1 (stereo not drawn) | -20.4 | -9.2% | . | 3.6%[46.1 µM] | -0.7%[46.1 µM] | .
COc1ccc(C2=CC(=O)C[C@H](CN3C(=O)c4ccccc4C3=O)N(C(=O)OC(C)(C)C)O2)cc1 | 7.7 | 0.0% | . | . | . | -12.8%[8.37 µM]
CC(C)C[C@@H](CN1CCC[C@@H]1CN1C(=O)C(=O)NC[C@@H]1Cc1ccccc1)N1C[C@H](Cc2ccc(O)cc2)N(CC2CCCCC2)C(=O)C1=O | ? | -10.3% | . | . | . | -14.3%
CCOc1ccc(NC(=O)C2CCCN(c3nn4cc(-c5ccc(OC)cc5)nc4s3)C2)cc1 (stereo not drawn) | + | -0.3% | . | 7.0%[46.1 µM] | . | .
COc1ccc(/C=N/Nc2nc(N3CCCCC3)nc(N3CCCCC3)n2)cc1[N+](=O)[O-] | -74.2* | -24.7% | -0.5% | ? | ? | 3.55µM*
CCc1noc(C)c1C(=O)Nc1nc2c(C)cc(C)cc2s1 | -4.4 | -2.2% | -18.4% | 8.6% | ? | 11.2µM*
COc1cccc(-c2cc3c(c(OC)c2)OCCN(Cc2cccn2-c2ccccn2)C3)c1 | . | 1.3% | . | . | . | .
CN(Cc1ccccc1)C(=O)CCSc1nc(-c2ccc3c(c2)OCO3)cc(C(F)(F)F)n1 | -26.8 | -18.3% | -12.9% | ? | ? | 10µM*
COc1ccc(/C=C/C(=O)Nc2ccc3nc(N4CCC(C)CC4)cc(C)c3c2)cc1OC | -87.6* | -13.4% | . | ? | 10µM* | .
CN(c1ccc(C(=O)NC2CCCC2)cc1)S(=O)(=O)c1ccc(Cl)cc1 | 7.5 | -5.3% | 1.1% | 6.1%[46.1 µM] | -2.1%[46.1 µM] | -16.7%
COc1cc2c(cc1O)C[C@H]1NCCc3cc4c(c-2c31)OCO4 | -84.0* | 0.0% | -8.5% | ? | ? | 10.9%[8.37 µM]
O=C(Cc1ccc2c(c1)OCO2)N1CCOc2ccc(CN3CCOCC3)cc2C1 | . | 10.3% | . | . | . | .
CC1(C)Cc2ccccc2C(Nn2cnnc2)=N1 | 57.7 | . | -3.9% | 3.4% | 14.4% | 5.5%
COc1ccccc1NC(=O)Cc1csc(NC(=S)Nc2ccc(C)cc2)n1 | -101.5* | ? | 1.1% | ? | 4.5% | ?
Cc1sc2ncnc(NCc3ccco3)c2c1C | -36.1 | ? | -4.3% | -11.1% | -26.6% | ?
O=C(OCc1ccccc1)N1CCC2CC1c1ccc(N3CCOCC3)cc12 (stereo not drawn) | 16.8 | 54.6% | . | . | . | .
O=C1C2(c3ccccc3)CN(CCO)CC1(c1ccccc1)CN(CCO)C2 | 23.1 | -3.7% | 1.6% | -2.0% | 0.1% | 18.3%
CCc1cc(CC)c(/C=N/NC(N)=O)c(CC)c1 | -23.5 | -14.3% | -1.5% | . | . | 11.2µM*
COc1ccccc1N1CCN(C(=O)c2ccc3c(c2)N(Cc2ccccc2)C(=O)c2ccccc2S3(=O)=O)CC1 | 5.3 | 4.0% | . | -22.8%[46.1 µM] | 8.91µM* | .
Cc1cc2c3c(c1)C(C)(c1ccccc1)CC(C)(C)N3C(=O)C21C(C#N)=C(N)OC2=C1C(=O)CC(C)(C)C2 (stereo not drawn) | -72.1* | ? | -19.7% | ? | -27.5% | ?
